This note sets out measurements from PubChem BioAssay (NCI).

Assay in all cases: NCI-60 one-dose screen, 48 h (100 = growth as untreated, 0 = no growth, -100 = all killed)
Details in all cases: 10 µM unless noted

For assay [1], the system named is NCI-H23 lung.
The subject of assay [2] is NCI-H226 lung.
For assay [3], the system named is NCI-H322M lung.
Assay [4] concerns HOP-62 NSCLC.
The test system of assay [5] is NCI-H460 lung.
In assay [6] the test system is HOP-92 NSCLC.
Assay [7] has as its system NCI-H522 lung.
In assay [8] the test system is A549/ATCC NSCLC.
Assay [9] concerns 786-0 renal.
In assay [10] the test system is DU-145 prostate.
In assay [11] the test system is K-562 leukemia.
Assay [12] relates to MALME-3M melanoma.
The test system of assay [13] is MDA-MB-231 breast.
Assay [14] concerns RXF 393 renal.
Assay [15] has as its system SF-268 CNS.
In assay [16] the test system is SF-295 CNS.
The test system of assay [17] is SF-539 CNS.
In assay [18] the test system is UACC-257 melanoma.
Assay [19] relates to M14 melanoma.
The test system of assay [20] is COLO 205 colon.

The structures appear in SMILES notation. About 83,000 compounds went through this panel and 20% of them were active in at least one assay; those are over-represented in the sample as a whole.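 Cell lines were cultured in 96-well plates, exposed to a single compound concentration, and assessed for percent growth 48 hours later.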 Values without a mark were called inactive. Calls of active or inactive are those of the source. How the source made its calls: active means growth percent below 10; inactive means the rest.

As to `O=C(CSc1nc2ccccc2c(=O)n1-c1ccccc1)N/N=C/c1ccc(Oc2ccc(Br)cc2)cc1`, the growth was 49.9% in [1]; 77.6% in assay [2]; 86.8% in assay [3]; 63.9% in assay [4]; 28% in assay [5]; 73% in assay [6]. In addition, the growth in assay [7] is 48.5%; in [8], 42.2%; in assay [9] it was 46%; in assay [10] it was 38.3%; in [11], 62.5%; in assay [12], 54.9%. Besides, the growth in assay [13] is 50.9%; in [14] it was 62.2%; in assay [15] it was 84.3%; in [16], 83.7%; in assay [17], 68.7%; in assay [18] it was 93.7%. In addition, the growth in assay [19] was 56.3%.

As to `Nn1c(=O)n(-c2cccc(C(F)(F)F)c2)c(=O)c2cc(-c3ccc(F)cc3F)ccc21`, the growth was -6.15% (active) in assay [1]; 16.5% in assay [2]; 5.15% (active) in assay [3]; 2.28% (active) in [4]; 6.49% (active) in assay [5]; -35.6% (active) in assay [6]. Further, the growth is -2.03% (active) in assay [7]; 5.13% (active) in assay [8]; 45.7% in assay [9]; 24.4% in assay [10]; 6.85% (active) in [11]; -17.2% (active) in [12]. Moreover, the growth in assay [13] is -10.2% (active); in [14], 3.65% (active); in [15], 17.8%; in assay [16], -4.06% (active); in assay [17], 19.4%; in assay [18], -8.9% (active). Moreover, the growth in assay [19] was 17.1%.

For `Cn1cc(-c2cc3ncnc(Nc4ccc(CC(=O)Nc5nc(C(C)(C)C)cs5)cc4)c3s2)cn1`, the growth in assay [1] was 47.5%; in [2], 32.9%; in assay [3], 43.8%; in assay [4], 93.1%; in [5] it was 54.3%; in [6], 85%. Besides, the growth is 36.9% in [7]; 46.4% in [8]; 34.4% in assay [9]; 38% in [10]; 16.2% in [11]; 55.9% in assay [12]. Moreover, the growth in assay [13] is 45.6%; in assay [14], 26.4%; in assay [15], 56.2%; in assay [16] it was 69.6%; in assay [17], 29.1%; in assay [18], 79.1%. For the same compound, in assay [19], the growth is 41.5%.

`Cc1ccc2c(n1)C(=O)C(Cl)=C(Nc1cc(C(F)(F)F)cc(C(F)(F)F)c1)C2=O`: the growth was 86% in assay [1]; 84.3% in assay [2]; 105% in assay [3]; 118% in [4]; 95.9% in [5]; 92.4% in assay [6]. The growth is 37.4% in assay [7]; 101% in [8]; 80.3% in [9]; 92.5% in assay [20]; 95.3% in [10]; 4.18% (active) in assay [11]. The growth is 47.9% in assay [12]; 87.1% in [13]; 74.5% in assay [14]; 87.1% in assay [15]; 95.7% in assay [16]; 93.9% in assay [17]. Further, the growth in assay [18] is 75.2%; in [19], 89.9%.

As for `CCCc1cc2cc(-n3nc(CC)c4c3CC(C)(C)CC4=O)cc(NC3CCC(O)CC3)c2c(=O)[nH]1` (stereo not given), the growth in [1] was 18.3%; in [2] it was 13.9%; in assay [3], 35.1%; in assay [4] it was 15.4%; in [5], -12.1% (active); in assay [6], -1.33% (active). The growth in [7] is 17.7%; in assay [8], 25%; in [9], -12.4% (active); in assay [20], 8.47% (active); in assay [10] it was 40.2%; in assay [11], 10.9%. The growth in [12] is 8.74% (active); in [13], 7.65% (active); in assay [14], -15.8% (active); in [15], 49.3%; in [16], 28.5%; in [17] it was 4.55% (active). Further, the growth in [18] was 29.1%; in assay [19], 27.2%.

In the case of `COc1cc(/C=N\NC(=O)c2ccc3nc(-c4ccc(Br)cc4)[nH]c3c2)cc(OC)c1OC`, the growth in assay [1] was 40.2%; in assay [2] it was 48.7%; in [3], 76.8%; in assay [4], 72.6%; in assay [5], 42.3%; in assay [6], 34.4%. Besides, the growth in assay [7] is 45.4%; in [8] it was 72.5%; in assay [9], 38.4%; in assay [10] it was 65.6%; in assay [11], 22.5%; in assay [12], 23.4%. Also, the growth was 101% in [13]; 9.72% (active) in [14]; 51.7% in [15]; 32.5% in assay [16]; 32.6% in assay [17]; 33.1% in assay [18]. For the same compound, the growth in assay [19] is 38.3%.

With `CCOc1cccc(/C(N)=N/C(N)=N/c2nc3ccccc3s2)c1`, the growth in [1] was 66.4%; in assay [2] it was 78.6%; in [3], 91%; in assay [4], -38.7% (active); in [5], 70.4%; in assay [6], 105%. In addition, the growth in assay [7] was 94.3%; in assay [8] it was -20% (active); in assay [9], 105%; in assay [20], 113%; in assay [10], 83.4%; in [11], 77.3%. The growth in assay [12] was 115%; in assay [13], 74.3%; in assay [14] it was 110%; in assay [15], 86.5%; in assay [16] it was 37.7%; in assay [17], 104%. In addition, the figures for the growth in assay [18] and in assay [19] were 113% and 93.2%, respectively.

As to `O=C(O)c1ccc(-n2c(=O)n(-c3cccc(C(F)(F)F)c3)c(=O)c3cc(-c4ccc(F)cc4F)ccc32)cc1`, the growth was -4.43% (active) in [1]; 10.4% in assay [2]; 8.23% (active) in [3]; 6.54% (active) in [4]; 5.81% (active) in assay [5]; -28.5% (active) in assay [6]. The growth was -7.88% (active) in assay [7]; 10% in [8]; 22.3% in [9]; 25.9% in [10]; 5.71% (active) in assay [11]; -12.8% (active) in [12]. Further, the growth is -25.8% (active) in assay [13]; -1.85% (active) in assay [14]; 22.1% in assay [15]; -12.6% (active) in assay [16]; 17.8% in assay [17]; -1.96% (active) in assay [18]. Besides, in assay [19], the growth is 18.6%.
